Source: PubChem BioAssay
HCMV inh: human cytomegalovirus inhibition; HFF cells, HCMV-luciferase reporter, 72 h; stronger effect = lower value; activity change, negative = inhibition, % at 57.5 µM; 410,000 tested, 4.5% active; in the data active = activity change below about -60%; inconclusive = no clear call, values can overlap the other calls; inactive = above about -39%
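After 16 h attachment at 37C, HFF cells received test compound and HCMV-luciferase (1 PFU/cell); reporter luminescence read 72 h later, data normalized against buffer-only and known inhibitor Salinomycin.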
Vaccinia mCherry: vaccinia inhibition (mCherry reporter). Vaccinia virus mCherry reporter infection, fluorescence. Potency, µM (doses to about 36.5 µM), for the others: at the highest dose activity change, negative = inhibition, actives largely listed as inhibitors. 310,000 tested, 0.63% active. AID 720579; calls by dose curve; tested in A549 cells; note: potency is the fitted concentration of half-maximal effect; nearly all actives have a fitted effect of over 35% in size
LmPK inh: blocks Leishmania mexicana pyruvate kinase activity; Potency, µM (doses to about 57.5 µM), for the others: top-dose activity change, negative = inhibition, usual class: inhibitors; Q27686; 290,000 tested, 0.37% active; purified LmPK, Kinase-Glo ATP luminescence, 1 h; note: potency is the fitted concentration of half-maximal effect
Target sequence (Q27686 whole entry, looked up): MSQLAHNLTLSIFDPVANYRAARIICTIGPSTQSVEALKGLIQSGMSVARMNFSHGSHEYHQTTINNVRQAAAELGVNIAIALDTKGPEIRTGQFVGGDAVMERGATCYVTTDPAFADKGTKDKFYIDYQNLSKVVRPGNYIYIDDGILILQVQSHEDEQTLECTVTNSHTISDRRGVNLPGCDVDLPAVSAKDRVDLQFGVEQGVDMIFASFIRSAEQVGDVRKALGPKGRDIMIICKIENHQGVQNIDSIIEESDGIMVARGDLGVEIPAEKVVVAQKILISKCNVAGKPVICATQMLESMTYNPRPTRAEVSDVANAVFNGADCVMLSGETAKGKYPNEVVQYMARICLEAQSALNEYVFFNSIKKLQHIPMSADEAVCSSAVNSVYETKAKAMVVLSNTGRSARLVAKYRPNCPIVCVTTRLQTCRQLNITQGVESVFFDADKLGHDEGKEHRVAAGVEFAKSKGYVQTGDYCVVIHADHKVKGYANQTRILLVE
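ATP generated from ADP (0.1 mM) and PEP (0.5 mM) by 0.1 nM LmPK over 1 h at room temperature (pH 7.2 imidazole buffer) was detected by coupled luciferase luminescence. Values were normalized to uninhibited and no-enzyme wells.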
VACV Venus inh: inhibitors of vaccinia virus (Venus reporter). Vaccinia virus Venus reporter expression, fluorescence. Potency, µM (top dose mostly 36.5 µM), for the others: top-dose activity change, negative = inhibition, most hits filed as inhibitors. 330,000 tested, 0.46% active; calls by dose curve; tested in A549 cells; note: potency is the fitted concentration of half-maximal effect; nearly all actives have a fitted effect of over 30% in size
Tb PYK inh: inhibitors of Trypanosoma brucei pyruvate kinase; 410,000 tested, 0.12% active; Potency, µM (top dose mostly 76.8 µM), inactives show at the top dose activity, negative = inhibition, usual class: inhibitors; Q57TT1; TbPYK enzyme, Kinase-Glo Plus ATP luminescence, 45 min; note: potency is the fitted concentration of half-maximal effect; nearly all actives have a fitted effect of over 50% in size
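Enzyme and substrate buffer are dispensed first and compound is pin-transferred. ADP at 130 uM final then starts the reaction, which runs 45 min at room temperature. Detection reagent is added for 10 min before luminescence is imaged.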
The depositor's hits bear a star; i = inactive; u = inconclusive; x = no result shown; ! = not confirmed by another sample; [ ] = remark or other dose. Rows were chosen to be rich in hits. Some 5% of all compounds tested hit in one or more screens of this group. Unless noted, calls come from the whole dose curve; as a rule, active = well fitted curve in the direction sought with a large enough effect; inconclusive = small, poorly fitted or top-dose-only effect, or another doubt; inactive = no such curve, though single readings can be large; an effect the other way counts as inactive or inconclusive. % is set by controls: 0 for no effect and ±100 for the full control effect.

SMILES | HCMV inh | Vaccinia mCherry | LmPK inh | VACV Venus inh | Tb PYK inh
CCCN(CCC)CCCNC(=O)Cn1cnc2sc(C)c(S(=O)(=O)N3CCCCC3)c2c1=O | -71*! | -9% | 0% | -6% | 1%
CC(=O)NC1CCCc2c1cnn2-c1ccc(C(C)(C)C)cc1 (stereo not given) | -28 | -28% | 2% | -11% | 12%
Cc1cccc(CCNC(=O)C2CCC(=O)N(Cc3ccc(Cl)cc3)C2)n1 (stereo not given) | u | i | -5% | -1% | 9%
CC1CCN(c2ncnc3ccccc23)CC1 | -72* | x | -7% | x | 2%
Fc1ccc(C(NCCc2ccccc2)c2nnc(-c3ccccc3Cl)o2)cc1 (stereo not given) | -5 | -10% | x | -3% | 5%
COc1ccc(S(=O)(=O)N(C)CC(=O)NC2CCCC2)cc1OC | -35 | i | 1% | -8% | 3%
COc1ccc2c(C)c(Cc3ccccc3)c(=O)oc2c1OC | 18 | x | 3% | x | 5%
O=C(Nc1ccccn1)c1ccc2c(c1)OCO2 | 75 | -11% | 14µM* | -2% | -23%
CN(CC(=O)Nc1ccccc1Cl)C(=O)c1cccc(S(=O)(=O)N2CCN(c3ccccc3)CC2)c1 | -77* | -11% | x | u | 3%
CCCCn1nnc(NC(=O)CCC)n1 | -13 | x | -4% | x | -1%
COCCS(=O)(=O)N(Cc1ccccc1)[C@H](C(=O)OC)C(C)C | 5 | i | x | -5% | -4%
CCOc1ccccc1NC(=O)Nc1cc(C(=O)NCc2ccc(C)cc2)ccc1N1CCCC1 | -85* | -4% | x | -29% | 2%
NC(=O)CC(NC(=O)c1ccc(Br)cc1)c1ccc(N2CCC(Cc3ccccc3)CC2)c([N+](=O)[O-])c1 (stereo not given) | 6 | -8% | 0% | u | 1%
COc1cc(C=CC(=O)c2cc(OC)c(OC)c(OC)c2)cc(OC)c1OC | -97* | -2% | x | u | -5%
COc1ccc(-c2nc(C#N)c(N3CCC(C(N)=O)CC3)o2)cc1OC | 60 | x | 0% | x | x
CSc1ccc(S(=O)(=O)Nc2ccc3c(c2)NC(=O)CC3)cc1 | -11 | -22% | 2% | -20% | 2%
COC(=O)N1CCN(c2ccc(Cl)c(Cl)c2)CC1 | -19 | x | 2% | x | 5%
Fc1ccccc1N1CCN(c2nc3ccccc3c3nc(-c4ccccc4)nn23)CC1 | 17 | -13% | x | -4% | 5%
CNc1nc(N/N=C/c2cc([N+](=O)[O-])ccc2F)nc(Nc2ccccc2)n1 | u | x | x | x | -18%
COc1ccc(/C=C2\SC(=O)N(CCNC(=O)Cc3coc4cc(OC)ccc34)C2=O)cc1 | -103* | u | 0% | -23% | 4%
CC(C)=CCCC1(C)C=Cc2c(O)c3c(c(CC=C(C)C)c2O1)OC12C(=CC4CC1C(C)(C)OC2(C/C=C(/C)C(=O)O)C4O)C3=O (stereo not given) | x | 13µM* | x | 11µM* | x
CCOC(=O)c1ccccc1NC(=O)c1c(-c2ccccc2)noc1C | -13 | -14% | x | -23% | 3%
O=C(Nc1ccccc1)N1CCCN(c2ccc(C(F)(F)F)cn2)CC1 | -66* | x | 1% | x | 1%
COc1cccc2c1Oc1ncccc1N(C(=O)Nc1cccc(Cl)c1)C2 | -37 | -19% | x | -23% | 4%
COc1cc(/C=C/C(=O)c2c(O)n(CCc3ccccc3)c(=O)[nH]c2=O)ccc1O | -97* | u | -2% | -4% | -7%
SMILES | HCMV inh | Vaccinia mCherry | LmPK inh | VACV Venus inh | Tb PYK inh
N#C/C(=C\c1c(Cl)cccc1Cl)c1nc2ccccc2[nH]1 | -70* | -26% | 0% | -23% | -3%
COc1ccc(CNC(=O)c2sccc2-c2ccccc2)cc1OC | -71* | x | 1% | x | 1%
N=c1ccn2c(n1)O[C@H]1[C@H](O)[C@@H](CO)O[C@H]12 | -96* | x | 1% | x | 3%
Cc1nn2c(CN(C(=O)COc3ccccc3)c3ccccc3)nnc2c2ccccc12 | -68* | -21% | -2% | -14% | -8%
CCN(CC)c1ccc(/C=N/NC(=O)Cc2cccs2)c(O)c1 | -100* | 6.3µM* | 0% | u | -5%
Cc1noc(/C=C/N(C)C)c1S(=O)(=O)N1CCN(c2ccc(F)cc2)CC1 | -62* | x | -1% | x | -9%
COc1ccc(Cc2nc3ccc(C(=O)NCCc4ccc(Cl)cc4)cc3o2)cc1 | -1 | -5% | x | -3% | -3%
Oc1ccc(/C=N/n2c(-c3ccco3)csc2=Nc2cccnc2)c(O)c1 | u | 10µM* | -5% | 10µM* | -11%
Cc1ccccc1-n1ccnc1SCC(=O)Nc1cccc(S(=O)(=O)NC2=NCCC2)c1 | -61* | -18% | x | -10% | -5%
Cn1c(=O)c2cc(NC(=O)Nc3cccnc3)ccc2n1Cc1ccc(Cl)cc1 | -97* | 19% | x | -8% | -13%
COc1ccc(C(=O)Nc2ccc(NC(C)=O)cc2)cc1S(=O)(=O)N(C)Cc1ccccc1 | 0 | x | x | x | -4%
CCN(Cc1ccccc1)Cc1c(O)ccc2oc(C)c(C(=O)Nc3ccc(C)cc3C)c12 | -12 | -10% | x | -22% | -8%
CC1=C(C(=O)OCc2ccc3c(c2)OCO3)C(c2ccccc2OCc2ccccc2)NC(=O)N1 (stereo not given) | -24 | -9% | 10% | -25% | -3%
CC(NC(=O)c1cc2sccc2n1Cc1ccc(F)cc1)c1ccccc1 (stereo not given) | -85* | -20% | x | -7% | -6%
OC(CNC1CCCC1)COc1ccc(Cl)cc1 (stereo not given) | 16 | i | 1% | -11% | -1%
COc1ccc(COC(=O)C2=C(C)NC(=O)NC2c2ccc(O)cc2)cc1 (stereo not given) | 15 | x | -3% | x | -2%
CN1Cc2cccnc2N(C)Cc2cc(Cl)ccc21 | u | -4% | 3% | -25% | 1%
CC(=O)N1CCN(c2ccc(N)cc2)CC1 | -74* | x | x | x | -6%
N#CCc1ccc(OCCCN2CCC(C(O)(c3ccccc3)c3ccccc3)CC2)cc1 | 13 | -11% | x | -13% | -17%
COCCn1c(SCCCC(=O)c2ccc(Br)cc2)nnc1-c1ccncc1 | -71* | -27% | 14% | -18% | -3%
COc1ccc(-c2nc3c(C(=O)NCCN(C)C)cccc3c3ccccc23)cc1 | -34 | -14% | x | u | -3%
CC(=O)c1ccc(-n2c(-c3cc(-c4ccsc4)n[nH]3)n[nH]c2=S)cc1 | 23 | -2% | 20µM* | -22% | u
CC(=O)c1cc(C(=O)N2CCCC(CCC(=O)N(C)CCc3ccccn3)C2)cs1 (stereo not given) | -66* | -29% | 7% | -3% | 0%
Cc1cc2cc(C)c3nnc(SCc4ccccn4)n3c2cc1C | -65* | -21% | 0% | -5% | 2%
COc1cccc(CNC(=O)c2cc3c(C)nc4ccccc4c3o2)c1 | u | u | 3% | u | -1%
